Test results from publication PMC5540273 (PLoS ONE, 2017).

Key:
Conditions in all cases: concentration: 1 μM, replicates: in singlicate; n = 1
DMPK2 = system: T1, DMPK2
T1 construct: gene CDC42BPG

DMPK = system: DMPK
DRAK1 = system: T2, DRAK1
T2 construct: gene STK17A

DRAK2 = system: T3, DRAK2
T3 construct: gene STK17B

DYRK1A = system: DYRK1A
DYRK1B = system: DYRK1B
DYRK2 = system: DYRK2
EGFR = system: EGFR
EIF2AK1 = system: EIF2AK1
EPHA1 = system: EPHA1
EPHA2 = system: EPHA2
EPHA3 = system: EPHA3
EPHA4 = system: EPHA4
EPHA5 = system: EPHA5
EPHA6 = system: EPHA6
EPHA7 = system: EPHA7
EPHA8 = system: EPHA8
EPHB1 = system: EPHB1
EPHB2 = system: EPHB2
EPHB3 = system: EPHB3
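Also: KINOMEscan kinase panel screen.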

| Structure (SMILES) | %Inh (DMPK2) [%] | %Inh (DMPK) [%] | %Inh (DRAK1) [%] | %Inh (DRAK2) [%] | %Inh (DYRK1A) [%] | %Inh (DYRK1B) [%] | %Inh (DYRK2) [%] | %Inh (EGFR) [%] | %Inh (EIF2AK1) [%] | %Inh (EPHA1) [%] | %Inh (EPHA2) [%] | %Inh (EPHA3) [%] | %Inh (EPHA4) [%] | %Inh (EPHA5) [%] | %Inh (EPHA6) [%] | %Inh (EPHA7) [%] | %Inh (EPHA8) [%] | %Inh (EPHB1) [%] | %Inh (EPHB2) [%] | %Inh (EPHB3) [%] |
| --- | --- | --- | --- | --- | --- | --- | --- | --- | --- | --- | --- | --- | --- | --- | --- | --- | --- | --- | --- | --- |
| Cc1ccccc1-c1cc(-c2c[nH]nc2-c2ccccn2)ccn1 [GW680061] | 0 | 0 | 2 | 0 | 14 | 0 | 0 | 38 | 0 | 3 | 10 | 0 | 11 | 0 | 11 | 14 | 22 | 0 | 15 | 9 |
| Cc1ccc(NC(=O)Nc2ccccc2)cc1-c1ccc(C(=O)Nc2ccncc2)cc1 [GSK1398471] | 9 | 0 | 9 | 0 | 9 | 0 | 14 | 10 | 0 | 24 | 17 | 4 | 32 | 0 | 15 | 5 | 36 | 11 | 13 | 15 |
| CN1c2ccc(-c3ccc(C(N)=O)cc3)cc2-c2[nH]ncc2S1(=O)=O | 0 | 0 | 52 | 15 | 34 | 24 | 0 | 0 | 0 | 8 | 0 | 0 | 0 | 4 | 5 | 0 | 0 | 0 | 0 | 5 |
| Cn1cncc1C(=O)NC1CCN(c2ccnc(Nc3ccc(F)cc3)n2)C1 (stereo not drawn) [GSK1379717] | 0 | 0 | 0 | 0 | 0 | 21 | 0 | 15 | 3 | 2 | 0 | 0 | 0 | 0 | 0 | 3 | 4 | 7 | 0 | 0 |
| COc1ccc(CSc2nnc(-c3ccc4nccn4c3)o2)cc1C(F)(F)F | 2 | 41 | 31 | 0 | 41 | 41 | 0 | 4 | 7 | 0 | 7 | 8 | 11 | 10 | 9 | 15 | 16 | 17 | 0 | 7 |
| Nc1nccc(-c2c(-c3ccc(F)cc3)ncn2C2CCN(Cc3ccccc3)CC2)n1 [SB-219980] | 52 | 0 | 10 | 14 | 0 | 0 | 14 | 10 | 0 | 0 | 0 | 0 | 4 | 21 | 24 | 0 | 1 | 9 | 0 | 20 |
| COc1cc2ncnc(Nc3cccc(Br)c3)c2cc1OC.Cl [GI230329] | 5 | 6 | 34 | 0 | 15 | 0 | 21 | – | 47 | 18 | 13 | 33 | 0 | 0 | 41 | 7 | 12 | 20 | 9 | 1 |
| CCCCc1nn2ncccc2c1-c1ccnc(NC2CC2)n1 [GW684374] | 0 | 0 | 0 | 0 | 12 | 3 | 6 | 26 | 0 | 11 | 0 | 0 | 0 | 0 | 0 | 0 | 9 | 13 | 0 | 0 |
